# Experimental data as given in PubChem BioAssay.
# Inconclusive results are not listed. The source made the active and inactive calls. Unless noted, no stated cut-off is given here; in the data, active means inhibition above about 80%; inactive means the rest.
# How the values were obtained:
# [1] = viability loss in pontine glioma line – cell-based, SU-DIPG-XIII, MIPE5.0, CellTiter-Glo, qHTS, dose response (AID 1347064; cut-off not given, nearly all actives have AC50 up to about 23 µM); details: CellTiter-Glo ATP luminescence
# [2] = growth inhibition, single agent or in combination, cell-based, chromothripsis tumors, cisplatin or BGB combos (AID 1671449); details: LFS_MB_P medulloblastoma cells;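 further: cells exposed for 96 hours; 0% = vehicle DMSO and 100% = killing by high DMSO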
# [3] = growth inhibition, single agent and combos, cell-based, chromothripsis tumors, cisplatin or BGB combos (AID 1671450); details: HDN33 neuroblastoma cells, stronger effect = higher value;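 further: cells exposed to compound for four days; 0% = vehicle DMSO and 100% = cell killing by high DMSO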
# [4] = growth inhibition, single agents and combos, ICB984, cell-based, cisplatin or BGB combos, synergistic combos for chromothripsis tumors (AID 1671451; call rule not given here;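 further: cells exposed for 96 hours before readout; 0% = vehicle DMSO and 100% = killing by high DMSO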); details: ICB984 medulloblastoma cells, drug combinations, stronger effect = higher value
# [5] = growth inhibition, single agents and combos, LFS_MB_1R, cell-based, cisplatin or BGB combos, synergistic combos for chromothripsis tumors (AID 1671452); details: LFS_MB_1R medulloblastoma cells, stronger effect = higher value;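 further: cells exposed for 96 hours before readout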
# [6] = growth inhibition, single agents and combos, HTB85, cell-based, BGB or cisplatin IC20 combos, synergistic combos for chromothripsis tumors (AID 1671453); details: HTB85 osteosarcoma cells, drug combinations, stronger effect = higher value;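 further: cells exposed for 96 hours before readout; 0% = vehicle DMSO and 100% = high DMSO killing control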
# [7] = growth inhibition, single agents and combos, CRL2098, cell-based, BGB or cisplatin IC20 combos, synergistic combos for chromothripsis tumors (AID 1671454); details: CRL2098 osteosarcoma cells, drug combinations, stronger effect = higher value;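 further: cells exposed for 96 h before readout; 0% = vehicle DMSO and 100% = killing by high DMSO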
# [8] = growth inhibition, single agents and combos, HD-MB03, cell-based, BGB or cisplatin IC20 combos, synergistic combos for chromothripsis tumors (AID 1671455; in the data active means inhibition above about 83%;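 further: 0% = vehicle DMSO and 100% = high DMSO as cytotoxic control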); details: HD-MB03 medulloblastoma cells, stronger effect = higher value
# [9] = growth inhibition, single agents and combos, UWB1.289, cell-based, BGB or cisplatin combos, synergistic combos for chromothripsis tumors (AID 1671456); details: UWB1.289 ovarian carcinoma cells, stronger effect = higher value;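 further: cells exposed to compound for four days; 0% = vehicle DMSO and 100% = killing by high DMSO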
# [10] = growth inhibition, single agents and combos, LFS_MB_2R, cell-based, cisplatin combos, synergistic combos for chromothripsis tumors (AID 1671457); details: LFS_MB_2R medulloblastoma cells, stronger effect = higher value;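 further: cells exposed to compound for four days before readout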
# [11] = growth inhibition, MDA-MB-436, cell-based, BGB or cisplatin combos, synergistic combos for chromothripsis tumors (AID 1671458; call rule not given here;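 further: cells exposed for 96 hours; 0% = vehicle DMSO and 100% = killing by high DMSO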); details: MDA-MB-436 breast carcinoma growth inhibition, drug combinations, stronger effect = higher value
# [12] = BT084 cell growth, single and combined drugs, ICGC_MB145, cisplatin and BGB IC40 combos (AID 1671461); details: BT084 medulloblastoma cells, drug combinations, stronger effect = higher value;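 further: cells exposed to drugs for 96 hours; 0% = vehicle DMSO and 100% = high DMSO full killing control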
# [13] = RCMB18 cell growth, single agent and combined, cisplatin and BGB IC40 combos (AID 1671462); details: RCMB18 medulloblastoma cells, stronger effect = higher value;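 further: cells exposed to compound for four days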
# [14] = CRL1545 cell growth, single agent and combined, cisplatin and BGB IC20 combos (AID 1671464); details: CRL1545 osteosarcoma cells, stronger effect = higher value;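 further: cells exposed to compound for 96 hours before readout; 0% = vehicle DMSO and 100% = high DMSO killing control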
# [15] = compounds altering HSF1 focus formation in cells – imaging, Selleck Cancer Library (AID 1347162; in the data active means plate-normalised HSF1 focus index below about 0.46); details: human cells, HSF1 nuclear foci imaging, at 10 µM; SSMD: measured here: HSF1 foci SSMD mean; cell count: measured here: cell number; plate-normalised HSF1 focus index: stronger effect = lower value
# [16] = target: NAD(+) hydrolase SARM1 (Homo sapiens) (UniProt Q6SZW1); test: blocking NAD cleavage by SARM1 SAM-TIR – cell lysate, NAD-Glo luminescence (AID 1508614;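 active means compound whose remaining NAD level is above about 45 nM, limit read from the data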); details: SAM-TIR HEK293T lysate NADase, at 1 µM, stronger effect = higher value
# [17] = target: ATP-dependent translocase ABCB1 (Homo sapiens) (UniProt P08183); test: P-glycoprotein substrate transport blockade – cell-based (AID 377; in the data active means fluorescence slope change above about 50%); details: MDR1-expressing cells, fluorescent substrate accumulation slope; stronger effect = higher value; concentration not given here
# [18] = measured here: combination with BGB IC40, at 0.05 µM
# [19] = measured here: with BGB IC20 combination, at 0.5 µM
# [20] = measured here: with cisplatin IC20 combination, at 0.5 µM
# [21] = measured here: combination with cisplatin, at 0.5 µM
# [22] = measured here: combination with cisplatin, at 5 µM
# Sequence of ATP-dependent translocase ABCB1 (Homo sapiens) (P08183 whole entry, looked up): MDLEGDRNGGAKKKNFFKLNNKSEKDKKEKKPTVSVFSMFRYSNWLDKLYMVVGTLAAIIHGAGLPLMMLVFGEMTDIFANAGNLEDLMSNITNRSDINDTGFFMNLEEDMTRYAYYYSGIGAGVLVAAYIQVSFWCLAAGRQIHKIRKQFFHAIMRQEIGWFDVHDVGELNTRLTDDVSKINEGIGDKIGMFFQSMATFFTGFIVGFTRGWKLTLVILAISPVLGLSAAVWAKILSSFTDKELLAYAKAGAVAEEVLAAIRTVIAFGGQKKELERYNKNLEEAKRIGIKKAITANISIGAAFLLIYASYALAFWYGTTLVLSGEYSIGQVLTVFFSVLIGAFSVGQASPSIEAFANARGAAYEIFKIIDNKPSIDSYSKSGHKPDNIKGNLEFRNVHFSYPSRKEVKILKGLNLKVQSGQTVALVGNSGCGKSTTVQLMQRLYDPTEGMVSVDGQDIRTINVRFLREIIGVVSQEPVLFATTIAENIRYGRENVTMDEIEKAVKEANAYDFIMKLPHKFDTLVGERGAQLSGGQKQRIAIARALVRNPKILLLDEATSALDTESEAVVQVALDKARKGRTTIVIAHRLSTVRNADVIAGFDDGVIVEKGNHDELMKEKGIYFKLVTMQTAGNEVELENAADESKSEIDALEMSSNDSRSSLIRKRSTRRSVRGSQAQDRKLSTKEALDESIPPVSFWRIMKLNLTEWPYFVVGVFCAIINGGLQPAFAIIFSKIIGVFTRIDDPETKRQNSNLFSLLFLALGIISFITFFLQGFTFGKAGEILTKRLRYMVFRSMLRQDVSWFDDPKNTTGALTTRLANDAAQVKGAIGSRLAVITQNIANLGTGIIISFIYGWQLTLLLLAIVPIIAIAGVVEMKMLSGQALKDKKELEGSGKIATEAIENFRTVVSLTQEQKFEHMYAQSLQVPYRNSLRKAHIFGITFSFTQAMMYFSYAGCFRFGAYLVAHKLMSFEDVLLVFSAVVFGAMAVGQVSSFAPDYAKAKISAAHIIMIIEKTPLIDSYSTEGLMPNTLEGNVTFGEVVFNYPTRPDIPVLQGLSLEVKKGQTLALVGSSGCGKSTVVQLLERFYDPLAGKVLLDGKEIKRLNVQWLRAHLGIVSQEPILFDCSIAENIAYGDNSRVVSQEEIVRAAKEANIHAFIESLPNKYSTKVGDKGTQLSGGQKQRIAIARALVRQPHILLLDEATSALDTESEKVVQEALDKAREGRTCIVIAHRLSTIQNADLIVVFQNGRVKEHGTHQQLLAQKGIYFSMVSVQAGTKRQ
# Sequence of NAD(+) hydrolase SARM1 (Homo sapiens) (Q6SZW1 whole entry, looked up): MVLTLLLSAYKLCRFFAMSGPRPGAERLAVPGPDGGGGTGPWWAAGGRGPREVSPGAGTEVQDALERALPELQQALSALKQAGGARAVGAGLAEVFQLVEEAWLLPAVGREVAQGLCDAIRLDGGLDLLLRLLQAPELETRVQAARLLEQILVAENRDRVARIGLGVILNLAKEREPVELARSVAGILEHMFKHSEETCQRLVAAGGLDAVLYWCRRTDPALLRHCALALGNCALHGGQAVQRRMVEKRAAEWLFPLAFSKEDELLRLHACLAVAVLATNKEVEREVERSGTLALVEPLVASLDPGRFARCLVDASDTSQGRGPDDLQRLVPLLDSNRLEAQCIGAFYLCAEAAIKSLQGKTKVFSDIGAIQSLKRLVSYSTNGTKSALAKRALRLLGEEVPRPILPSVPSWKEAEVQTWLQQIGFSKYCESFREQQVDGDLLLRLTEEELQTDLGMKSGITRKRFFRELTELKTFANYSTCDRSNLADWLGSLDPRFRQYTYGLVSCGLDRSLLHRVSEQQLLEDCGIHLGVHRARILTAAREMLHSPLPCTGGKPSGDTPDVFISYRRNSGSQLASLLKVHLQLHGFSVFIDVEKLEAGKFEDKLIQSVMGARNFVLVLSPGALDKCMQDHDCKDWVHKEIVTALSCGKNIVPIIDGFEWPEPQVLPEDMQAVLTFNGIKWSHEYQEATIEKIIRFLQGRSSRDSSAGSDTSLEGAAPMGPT
structure (smiles),measurement,setting,value
CCOC(=O)Nc1ccc(NCc2ccc(F)cc2)nc1N,outcome,[1],inactive
same,inhibition,"[2]; at 0.5 µM, stronger effect = higher value",-13% (inactive)
same,inhibition,"[2]; measured here: combination with BGB IC20, at 0.005 µM",-4.33%
same,inhibition,"[2]; measured here: combination with BGB IC40, at 0.005 µM",50.9%
same,inhibition,[2]; [18],-18.8%
same,inhibition,"[2]; measured here: combination with cisplatin, at 0.5 µM, stronger effect = higher value",4.96%
same,inhibition,"[2]; measured here: combination with cisplatin, at 5 µM, stronger effect = higher value",-32.9%
same,inhibition,"[3]; BGB combo, at 5 µM",-49%
same,inhibition,[3]; at 0.5 µM,0.72% (inactive)
same,inhibition,"[3]; cisplatin combo, at 5 µM",-18.8%
same,inhibition,[3]; [19],-18.2%
same,inhibition,[3]; [20],17%
same,inhibition,"[3]; single agent, at 5 µM",-28.3%
same,inhibition,"[4]; BGB IC20 combo, at 0.005 µM",-2.86%
same,inhibition,"[4]; BGB IC40 combo, at 0.005 µM",-6.26%
same,inhibition,"[4]; BGB IC40 combo, at 0.05 µM",-38.3%
same,inhibition,[4]; at 0.5 µM,-14.8% (inactive)
same,inhibition,"[4]; cisplatin combo, at 0.05 µM",-45.5%
same,inhibition,"[4]; cisplatin combo, at 0.5 µM",-9.07%
same,inhibition,"[4]; cisplatin combo, at 5 µM",-15.3%
same,inhibition,"[4]; measured here: 5 uM single agent, at 5 µM",-2.67%
same,inhibition,[5]; at 0.5 µM,-9.81% (inactive)
same,inhibition,[5]; [18],-17%
same,inhibition,[5]; [21],-23.8%
same,inhibition,[5]; [22],-29.7%
same,inhibition,[6]; at 0.5 µM,21.2% (inactive)
same,inhibition,"[6]; measured here: with BGB IC20, at 0.5 µM",57.6%
same,inhibition,"[6]; measured here: with BGB IC20, at 5 µM",10.9%
same,inhibition,"[6]; measured here: with cisplatin IC20, at 0.5 µM",-16.9%
same,inhibition,"[6]; measured here: with cisplatin IC20, at 5 µM",0.401%
same,inhibition,"[6]; single agent, at 5 µM",1.76%
same,inhibition,[7]; at 0.5 µM,-23.9% (inactive)
same,inhibition,"[7]; measured here: combination with BGB at IC20, at 0.5 µM",-12.9%
same,inhibition,"[7]; measured here: combination with cisplatin at IC20, at 0.5 µM",-33.8%
same,inhibition,[8]; at 0.5 µM,-9% (inactive)
same,inhibition,"[8]; measured here: combo with BGB at IC20, at 0.5 µM",-9.72%
same,inhibition,"[8]; measured here: combo with cisplatin at IC20, at 0.5 µM",-9.37%
same,inhibition,[9]; at 0.5 µM,4.04% (inactive)
same,inhibition,"[9]; measured here: inhibition with BGB combination, at 0.05 µM",-16.5%
same,inhibition,"[9]; measured here: inhibition with cisplatin combination, at 0.05 µM",-2.73%
same,inhibition,[10]; at 0.5 µM,-26.1% (inactive)
same,inhibition,[10]; [21],-30.1%
same,inhibition,[10]; [22],-38%
same,inhibition,[11]; at 0.5 µM,-12.4% (inactive)
same,inhibition,"[11]; measured here: BGB combination, at 0.5 µM",-4.35%
same,inhibition,"[11]; measured here: BGB combination, at 5 µM",-17.6%
same,inhibition,"[11]; measured here: cisplatin combination, at 0.5 µM",-28%
same,inhibition,"[11]; measured here: cisplatin combination, at 5 µM",-26.4%
same,inhibition,[12]; at 0.5 µM,3.08% (inactive)
same,inhibition,"[12]; cisplatin combination, at 0.5 µM",2.67%
same,inhibition,"[12]; cisplatin combination, at 5 µM",-33.2%
same,inhibition,"[12]; measured here: BGB IC40 combination 0.05 uM, at 0.05 µM",71.5%
same,inhibition,"[12]; single agent, at 5 µM",2.9%
same,inhibition,[13]; at 0.5 µM,-10.8% (inactive)
same,inhibition,"[13]; cisplatin combo, at 5 µM",-27%
same,inhibition,"[13]; measured here: BGB IC40 combination, at 0.05 µM",4.05%
same,inhibition,[13]; [21],-15.1%
same,inhibition,"[13]; single agent, at 5 µM",-7.25%
same,inhibition,[14]; at 0.5 µM,5.77% (inactive)
same,inhibition,[14]; [19],-17.8%
same,inhibition,[14]; [20],16.2%
same,inhibition,"[14]; single agent, at 0.05 µM",-4.81%
same,inhibition,"[14]; single agent, at 5 µM",-34.9%
C[C@]12CC[C@@H]3c4ccc(O)cc4C[C@@H](CCCCCCCCCS(=O)CCCC(F)(F)C(F)(F)F)[C@H]3[C@@H]1CC[C@@H]2O (some centres not stated),SSMD,[15],2.09
same,cell count,[15],7000
same,plate-normalised HSF1 focus index,[15],1.13 (inactive)
same,remaining NAD,[16],10 nM (inactive)
OCCN1CCN(CC/C=C2/c3ccccc3Sc3ccc(C(F)(F)F)cc32)CC1,fluorescence slope change,[17],77.6% (active)
C(=C\c1ccccc1)/CN1CCN(C(c2ccccc2)c2ccccc2)CC1,fluorescence slope change,[17],102% (active)
Nc1cccc2c1CN(C1CCC(=O)NC1=O)C2=O (configuration not stated),SSMD,[15],2.07
same,cell count,[15],6670
same,plate-normalised HSF1 focus index,[15],1.11 (inactive)
